MITF primary – MITF inhibitors, primary screen, biochemical, AlphaScreen, human; AID 1259374, 2018; inhibition, % at 2.6 µM; AlphaScreen MITF homodimerization, bead proximity signal; actives 0.91% (n = 650,000); in the data active = inhibition above about 50%;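 note: 0% = vehicle wells with protein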
FBW7 activator – FBW7 E3 ligase activators, primary screen, biochemical, AlphaScreen, human | AlphaScreen FBW7–phospho-cyclin E peptide binding, activator screen | normalized activity (activation), % at 26.1 µM | actives 0.13% (n = 650,000) | AID 1259310, 2017; in the data active = normalized activity above about 1.9%;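 note: purified mutant Fbw7 with reduced substrate affinity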
Target sequence (Q969H0 whole entry, looked up): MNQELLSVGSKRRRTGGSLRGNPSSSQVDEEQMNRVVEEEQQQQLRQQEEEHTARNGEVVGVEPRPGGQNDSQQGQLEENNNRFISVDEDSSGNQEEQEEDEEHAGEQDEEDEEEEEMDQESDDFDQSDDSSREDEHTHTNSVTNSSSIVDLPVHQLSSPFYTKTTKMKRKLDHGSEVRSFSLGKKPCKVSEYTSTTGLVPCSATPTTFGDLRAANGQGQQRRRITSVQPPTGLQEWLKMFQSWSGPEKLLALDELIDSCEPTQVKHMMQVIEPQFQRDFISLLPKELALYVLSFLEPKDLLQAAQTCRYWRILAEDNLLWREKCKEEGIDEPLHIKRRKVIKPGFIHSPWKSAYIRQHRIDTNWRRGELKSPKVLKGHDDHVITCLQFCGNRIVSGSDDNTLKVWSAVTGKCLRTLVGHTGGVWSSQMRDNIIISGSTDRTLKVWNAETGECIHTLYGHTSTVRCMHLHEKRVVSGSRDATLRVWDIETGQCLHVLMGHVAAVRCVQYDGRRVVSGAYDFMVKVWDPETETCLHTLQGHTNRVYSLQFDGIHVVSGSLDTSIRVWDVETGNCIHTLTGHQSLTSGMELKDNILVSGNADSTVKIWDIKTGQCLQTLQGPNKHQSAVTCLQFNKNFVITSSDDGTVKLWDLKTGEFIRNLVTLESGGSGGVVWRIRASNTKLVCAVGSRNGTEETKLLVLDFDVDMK
TEAD-YAP block – TEAD-YAP interaction inhibition, primary screen, TEAD-YAP interaction inhibitor project, luminescence, HEK-TIYL cells; inhibition, % at 9.12 µM; actives 1.4% (n = 640,000); TEAD-Gal4/YAP UAS-luciferase luminescence; AID 1259422, 2018; in the data active = inhibition above about 32%;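 note: 0% = median of test compound wells and 100% = reference inhibitor wells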
GPR151 ag – activators of human GPR151, primary screen, cell-based, PathHunter beta-arrestin, luminescence | actives 1% (n = 650,000) | AID 1508602, 2020 | PathHunter beta-arrestin GPR151 cells | activation, % at 11.2 µM | G-protein coupled receptor 151 (Homo sapiens), Q8TDV0; in the data active = activation above about 4.9%;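 note: 0% = median of compound wells and 100% = cells with positive control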
GPR151 confirm – GPR151 activators, triplicate retest, confirmation, cell-based, PathHunter beta-arrestin, luminescence; GPR151 PathHunter beta-arrestin cells, 90 min; % of EA-reagent control over plate median; 6,700 tested, under 10 active; shares compounds with GPR151 ag; activation, % at 11.2 µM;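 active = mean percent activation across replicates above the confirmation screen cutoff of 4.91%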
GPR119 counter – GPR119 activators in beta-arrestin cells, counter-screen for GPR151 activator project, cell-based, PathHunter beta-arrestin, luminescence, triplicate; shares compounds with GPR151 ag; 90 min; 0 = compound-well median, 100 = enzyme-acceptor control; activation, % at 11.2 µM; actives 0.3% (n = 6,700); AID 1508611, 2020;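 active = mean percent activation in the counterscreen above 29.09%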;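 note: counterscreen on off-target GPR119 to flag nonselective hits from the GPR151 activator screen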
Active calls of the source: *; x = no result shown; ! = not active in a repeat. An excerpt weighted towards active compounds, which were near 3.5% of everything screened.

SMILES	MITF primary	FBW7 activator	TEAD-YAP block	GPR151 ag	GPR151 confirm	GPR119 counter
Cc1nc(C)c(NC(=O)N2CCCCC2C)cc1NC(=O)N1CCCCC1C (centres undefined)	-0.7	-0.1	-1.0	4.9*	0.5	0.3
O=C(COc1ccc(Cl)cc1Cl)N/N=C/c1cccs1	5.8	0.0	-11.8	2.3	x	x
CN(C)N1C(N)=C(C#N)C(c2ccccc2)C2=C1CC(C)(C)CC2=O (centres undefined)	13.4	0.1	6.0	0.6	x	x
CC(C)N(CCNc1nc(Nc2ccc(N3CCOCC3)cc2)nc2c1ncn2-c1ccccc1)C(C)C	10.0	-0.2	13.1	-1.2	x	x
O=C(CC(=O)c1c[nH]c2ccccc12)c1ccccc1	15.6	0.2	-10.1	1.7	x	x
COC(=O)c1sccc1S(=O)(=O)N1CCN(c2ccc(Cl)c(Cl)c2)CC1	-1.6	0.0	-9.7	1.1	x	x
Cc1ccc(-n2cc(-c3ccccc3)c3c(NC(C)C)ncnc32)cc1	-1.0	-0.1	-6.9	-0.8	x	x
COc1ccc(NC(=O)c2cc(-c3ccccc3O)no2)cc1OC	-11.2	-0.1	-8.4	5.5*	0.1	-12.7
C/C(=C\c1ccccc1)C(=O)NCCc1ccccc1	-4.9	0.0	-13.2	14.6*	1.1	-7.4
COC(=O)c1ccc2c(c1)C(C)(C)C1(C=Cc3cc([N+](=O)[O-])ccc3O1)N2C (centres undefined)	9.9	0.0	3.1	5.3*	0.9	10.3
CC1(C(=O)NC2CCCCC2)Cc2ccccc2C(=O)N1CC1CCCO1 (centres undefined)	0.5	0.0	-11.7	1.9	x	x
c1ccc(CCCN2CCN(C3CCN(Cc4ccccc4)CC3)CC2)cc1	-4.6	0.1	-8.2	-0.2	x	x
COc1cc(C2NC(=O)NC(C)=C2C(C)=O)cc([N+](=O)[O-])c1O (centres undefined)	23.9	0.1	8.5	7.8*	0.5	9.6
Cc1ccccc1NC(=O)C1C2C=CC(C3CC23)C1C(=O)O (centres undefined)	17.4	0.1	-7.0	-0.4	x	x
O=C(Cn1c(=O)n(-c2ccccc2)c(=O)c2oc3ccccc3c21)N1CCCCC1	4.7	0.1	-6.0	5.1*	-1.0	-2.9
Cc1cc(C)n(CCCNCC(O)COCc2ccccc2)n1 (centres undefined)	37.8	-0.2	4.6	0.4	x	x
O=C(O)CCCc1c[nH]c2ccccc12	7.2	-0.1	-5.6	5.0*!	-0.1	3.2
Cc1cccc(NC(=O)CCC2CCN(C(=O)Cc3ccsc3)CC2)c1	15.7	0.0	-6.7	5.2*	-0.1	0.8
COc1ccccc1NS(=O)(=O)c1ccccc1C(F)(F)F	-4.9	0.0	3.9	0.1	x	x
CNC(=O)c1cc(F)ccc1Nc1cc(Nc2cccc(OC)c2)ncc1C(F)(F)F	-10.3	-0.1	14.2	9.3*	0.5	-1.4
CCSc1nc(-c2ccccc2)ccc1C#N	-4.9	0.4	-7.5	-0.2	x	x
CCN(CC)c1ccc(/C=N/NC(=O)COc2ccccc2)c(O)c1	5.9	0.0	3.1	8.1*	1.4	11.7
O=C(NCCO)c1cnc(-c2csc3ccccc23)s1	0.5	0.1	-15.3	0.1	x	x
CC1CN(C(=O)c2ccccc2C(F)(F)F)CC(C)O1 (centres undefined)	-9.3	0.4	2.7	8.0*	0.9	1.6
O=[N+]([O-])c1ccc2nc(/C=C/c3ccco3)[nH]c2c1	17.3	0.2	-30.8	0.2	x	x
Oc1c(Br)cc(Br)cc1C=Nc1cccnc1	14.7	0.0	-1.0	-0.2	x	x
COC(=O)c1[nH]c2ccccc2c1Cl	6.3	0.0	-7.9	0.0	x	x
O=C1CCCc2nc(N3CCN(Cc4ccccc4)CC3)ncc21	13.8	0.1	-6.4	6.9*	0.2	8.5
Cc1sc2nc(CSCC(=O)NC3CC3)[nH]c(=O)c2c1C	-9.9	-0.1	-2.8	6.1*	-0.5	2.0

Bioassay records: PubChem, The Scripps Research Institute Molecular Screening Center
